Experimental data from PubChem BioAssay (NCI).
Compounds without any hit were thinned out: in the full panel of roughly 83,000, 20% have a hit.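 Note: values are percent growth. 100 is the growth of untreated cells, values between 100 and 0 indicate rising inhibition; between -100 and 0 indicates cell death.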 A number with no mark means an inactive call. Calls of active or inactive are those of the source.

The molecules below were run on HCC-2998 colon (assay: NCI-60 one-dose screen, 48 h (100 = growth as untreated, 0 = no growth, -100 = all killed)). Settings: 10 µM unless noted.
Description: Growth inhibition of the HCC-2998 human tumor cell line is measured as a screen for anti-cancer activity. Cells are grown in 96 well plates and exposed to the test compound for 48 hours. Compounds are tested at a single concentration, which is 10^-5 M for most compounds. The reported endpoint is percent growth (GI% or GIPRCNT), where numbers from 0 - 100% represent growth inhibition, and numbers from -100% - 0 represent cell death. For example, a value of 40 represents 60% growth inhibition. A value of 0 means no net growth occurred over the course of the experiment. A value of -40 indicates 40% of cells at the beginning of the experiment died by the end of the experiment. A value of -100 means all cells are dead at the end of the experiment.
NCI-60 Human Tumor Cell Lines Screen was performed using the standard one-dose NCI protocol, which is described in more detail at https://dtp.cancer.gov/discovery_development/nci-60/default.htm.
Compounds with GIPRCNT values below 10 were considered active. Activity score was based on GIPRCNT using the following formula: […]
Score is 0 for GIPRCNT values of 100 or above, 50 for GIPRCNT values of 0, and 100 for GIPRCNT values of -100.
`O=C(/C=C/c1ccccc1)c1ccc(-n2cc(CN3CCN(c4cc5c(cc4F)c(=O)c(C(=O)O)cn5C4CC4)CC3)nn2)cc1` gave a growth of 88.3%.
In the case of `Cn1c2ccccc2c2c3c(c4c5cc(Br)ccc5n(C)c4c21)C(=O)N(O)C3=O`, the growth is reported as 57.5%.
In the case of `Cc1ccc(C(=O)c2ccc(CC(=O)N/N=C/c3cccc(O)c3O)n2C)cc1`, the growth is reported as 70.6%.
For `O=c1cc(CNc2cc(F)cc(F)c2)c2ccc(I)cc2[nH]1`, the growth was 64.6%.
For `O=C(CCCCCCCC(=O)N1CCCCC1)N1CCCCC1`, the growth was 86.5%.
Work on `O=C(/C=C/c1ccccc1Cl)c1cccc(OCCCCOc2cccc(C(=O)/C=C/c3ccccc3Cl)c2)c1` yielded a growth of 104%.
For `Cc1ccc(C2CC(c3cccc(Nc4ccncc4)c3)=Nc3c(N)nc(N)nc3N2)cc1` (stereo not given), the growth was 62.4%.
`c1ccc(Cn2cc3c(c2-c2ccccc2)CCc2cnoc2-3)cc1` was tested, and the growth was 58.5%.
Molecule `CN(C)/C(N)=N/N=C(\c1ccccc1)c1ccccn1` has a growth of 94.3%.
With `Cc1ccc(OCCOCCOCCOCCOCCOc2ccc(C)n(O)c2=S)c(=S)n1O` the growth was -7.72% (active).
`O=C(/C=C/c1cn(-c2ccccc2)nc1-c1ccccc1)CCC(=O)NO` gave a growth of 111%.
With `Nc1nc(C(=O)N/N=C/c2ccc(F)cc2)nn1-c1ccc(S(N)(=O)=O)cc1` the growth was 107%.
`ClCCn1cnc2c(SCc3ccccc3)ncnc21` showed a growth of 57.4%.
In the case of `COc1ccc2c(O)c(/C=C3\N=Nc4ncccc43)oc2c1C[C@@H]1CCNC[C@H]1F`, the growth is reported as -21.5% (active).
`COc1ccc(Oc2ccc(/C=C/C(=O)c3ccc(OC)c(OC)c3)cc2)cc1` showed a growth of 104%.
`CC(=O)O[C@H]1CC[C@]2(C)[C@H]3CC=C4[C@@H]5CC(C)(C)CC[C@]5(C(=O)N5CCN(CCC#N)CC5)CC[C@@]4(C)[C@]3(C)CC[C@H]2C1(C)C` showed a growth of 47.7%.
`CNC(=O)c1cc(Oc2ccc3c(c2)sc2nc(-c4ccc(Cl)c(C(F)(F)F)c4)cn23)ccn1` gave a growth of 80.5%.
For `C[C@@H]1NC(=O)[C@H](Cc2ccccc2)N(Cc2cccnc2)C1=O`, the growth was 106%.
For `Cc1[nH]c(C(=O)Nc2ccccc2OC2CCN(CCN3CCOCC3)CC2)c(Cl)c1Cl`, the growth was 107%.
`Cc1ccc(-c2nc(SCC(=O)N3CCN(c4cc5c(cc4F)c(=O)c(C(=O)O)cn5C4CC4)CC3)nc(Cl)c2C#N)cc1` gave a growth of 98.8%.
With `CCOC(=O)NCCCC(=O)NCCc1ccccc1` the growth was 99.1%.
With `CS(=O)/C(C#N)=C\C=C\c1cccc(Cl)c1` (stereo not given) the growth was -31.1% (active).
Molecule `COCCOC(C)C(/C=N/NC(N)=S)=N/NC(N)=S` (stereo not given) has a growth of 94.2%.
Molecule `COCCn1cc(-c2csc(-c3c[nH]c4ccccc34)n2)c2cccnc21` has a growth of 42.1%.
`NCCCNc1nc2ccccc2c2c(=O)c3cc(Cl)ccc3sc12` was tested, and the growth was -75.6% (active).
Work on `N#C/C(=C\c1ccc(-c2cccc(Cl)c2)o1)C(=O)Nc1ncc(Cc2ccc(Cl)cc2)s1` yielded a growth of 94.3%.
Work on `COc1cc(OC)c2c(=O)c3c(CC=C(C)C)cc(OC)c(O)c3oc2c1` yielded a growth of 106%.
For `Cc1ccc(OCCOCCOCCOc2ccc(C)n(O)c2=S)c(=S)n1O`, the growth was 57.9%.
With `Nc1ncnc2c1N=C(c1ccc(F)cc1)CC(c1cccc(Nc3ccnc4cc(Cl)ccc34)c1)N2` (stereo not given) the growth was 82.5%.
`COC12C=C/C(=C(/C(=O)OCc3csc(SC)n3)C(=O)CCCCCCCCC3(OC)C=C/C(=C(/C(=O)OCc4cnc(SC)s4)C(=O)CCCCCCCC1)O3)O2` (stereo not given) was tested, and the growth was -62.4% (active).
`CCCCCCCCCCOC(=O)c1nn(C(C)=O)c2cc(C)c(C)cc12` showed a growth of 105%.
`COC(=O)/C=C1/SC(=Nc2ccc(F)cc2)N(CCc2c[nH]c3ccc(O)cc23)C1=O` showed a growth of 45.9%.
For `CC(C)=CC(=O)N[C@H]1CC[C@]2(C)C3CC[C@]4(C)C(C(C)N(C)C)=CCC4C3CCC2[C@H]1O` (stereo not given in full), the growth was 35.8%.
Work on `CCOC(=O)/C(=C(/C)NCC(C)C)c1cc(O)c(O)c2c(C)cc(=O)[nH]c12` yielded a growth of 61.9%.
Molecule `CNC(=O)c1cc(Oc2ccc3c(c2)sc2nc(-c4ccc(NC(=O)[C@@H](NC(=O)OC)C(C)C)cc4)cn23)ccn1` has a growth of 93.4%.
`Cc1ccc2nc(-c3ccc(C(=O)N/N=C/c4ccc([N+](=O)[O-])cc4)cc3)[nH]c2c1` gave a growth of 105%.
With `O=C(Nc1ccccc1O)c1ccc(CNc2ccnc(C(F)(F)F)c2)cc1` the growth was 99.6%.
For `COc1ccc(C=Nc2c(C(=O)Nc3cccc(Cl)c3C)sc3nc(C)c(C(=O)/C=C/c4ccc(OC)cc4)cc23)cc1`, the growth was 57.6%.
`CC1(C)N=C(N)N=C(N)N1c1ccc(S(=O)(=O)Nc2nccs2)cc1` was tested, and the growth was 113%.
`O=S(=O)(Nc1cc(Sc2nc3ccccc3s2)c(O)c2ccccc12)c1ccc2ccccc2c1` showed a growth of 109%.
